Shown are actives, neighbours in structure and some others; about 2.2% of the full set was active somewhere.
PvdQ acylase: P. aeruginosa PvdQ acylase inhibitors, primary screen, biochemical, fluorescence, plate reader and imaging, single point. PvdQ acylase [Pseudomonas aeruginosa LESB58]. purified PvdQ acylase. inhibition, % at 10 µM. 340,000 tested, 0.063% active. AID 488965, 2010; in the data active = inhibition above about 30%, passing the limit was not always enough; inconclusive = no clear call, values can overlap the other calls;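 note: 0% = vehicle neutral wells and 100% = reference inhibitor wells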
DENV2 CPE: inhibitors of DENV2 cytopathic effect, primary screen, cell-based, plate reader, single concentration | CPE inhibition, % at 9.99 µM | 350,000 tested, 1.7% active | AID 651640, 2012 | DENV2-infected cells, cytopathic effect rescue; in the data active = CPE inhibition above about 20%, passing the limit was not always enough; inconclusive = no clear call, values can overlap the other calls; tested in BHK-21 cells;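 note: 0% = median of neutral control wells and 100% = median of positive control wells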
miR-122 sensor: miR-122 Renilla sensor signal increase in Huh7, primary screen, miR-122 inhibitor project, cell-based, single point, plate reader. AID 602342, 2012. Huh7 miR-122 Renilla luciferase sensor, 48 h; neutral wells = 0, positive control = 100. 340,000 tested, 0.3% active. activation (reporter increase), % at 12.5 µM;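 active = mean replicate activation score at least 90 and every replicate individually at or above 90; inconclusive = only one of the two criteria met; inactive = neither criterion met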;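 note: higher luciferase means less miR-122 activity so hits act as miR-122 inhibitors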
C2C12 statin: suppressors of statin myotoxicity in C2C12 myotubes, primary screen, cell-based, single point, plate reader | rescue of ATP level, % at 7.49 µM | AID 602340, 2012 | 330,000 tested, 0.78% active | C2C12 myotubes + simvastatin, ATP luminescence, 48 h; scaled: DMSO 0, geranylgeraniol control 100;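 active = mean ATP rescue above about 67%, or every replicate alone reaching that limit, limit read from the data, passing the limit was not always enough; inconclusive = no clear call, values can overlap the other calls; inactive = mean under the limit and some replicate under it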;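 note: myotubes were challenged with 10 µM simvastatin during compound exposure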
PGC1a acetyl inh: inhibitors of PGC1a acetylation signal, primary screen, cell-based, U2OS, AlphaScreen, inhibitor mode. 350,000 tested, 0.17% active. inhibition, % at 15.6 µM. AlphaScreen anti-acetyl-lysine; with virally co-expressed GCN5 acetyltransferase;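 active = every replicate shows inhibition of at least 40%; inconclusive = mean inhibition at least 40% but some replicate below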;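 note: 0% = neutral control wells and 100% = positive control wells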
* hit, by the source's call; [ ] = another dose, or the depositor's remark.

Results for CCC(=O)N1CCCCN2[C@H](C1)[C@H](c1ccc(-c3cccnc3)cc1)[C@@H]2CO ?
DENV2 CPE: 37.7*; miR-122 sensor: 9.9[16.7 µM]; C2C12 statin: -4.0; PGC1a acetyl inh: -8.4

Results for C[C@@H]1CCCCO[C@@H](CN(C)S(C)(=O)=O)[C@H](C)CN([C@@H](C)CO)C(=O)c2cc(NS(=O)(=O)c3cn(C)cn3)ccc2O1 ?
DENV2 CPE: inconclusive; miR-122 sensor: 2.5[16.7 µM]; PGC1a acetyl inh: -2.5

Results for COc1ccc(NC(=O)Nc2ccc3c(c2)C(=O)N([C@@H](C)CO)C[C@@H](C)[C@H](CN(C)S(=O)(=O)c2ccc(OC)cc2)O3)cc1 ?
DENV2 CPE: 27.8*; miR-122 sensor: -7.9[16.7 µM]; C2C12 statin: -24.2; PGC1a acetyl inh: -6.1

Results for O=C(NCC[C@@H]1CC[C@H](NS(=O)(=O)c2ccc(Cl)cc2)[C@@H](CO)O1)Nc1ccc(F)cc1 ?
DENV2 CPE: -12.4

What do the screens show for `COc1ccccc1/C=C(/C(=O)OCC(=O)NCc1ccccc1)c1ccccc1`?
PvdQ acylase: -12.9; miR-122 sensor: -4.9; C2C12 statin: -4.7; PGC1a acetyl inh: 91.9*

How did C[C@H]1CN([C@@H](C)CO)C(=O)Cc2cc(NC(=O)C3CCCCC3)ccc2O[C@@H]1CN(C)Cc1ccc(C(F)(F)F)cc1 do in these assays?
DENV2 CPE: 39.2*; miR-122 sensor: 0.2[16.7 µM]; C2C12 statin: 48.0; PGC1a acetyl inh: -2.9

How did C[C@H](CO)N1C[C@H](C)[C@H](CN(C)C(=O)NC2CCCCC2)OCCCC[C@H](C)Oc2ccc(NC(=O)Nc3cccc4ccccc34)cc2C1=O do in these assays?
DENV2 CPE: -4.4; miR-122 sensor: 3.7[16.7 µM]; C2C12 statin: 137.1*; PGC1a acetyl inh: -5.4

What do the screens show for `CCOC(=O)CCCCCC(=O)Nc1ccc2c(c1)CC(=O)N([C@@H](C)CO)C[C@H](C)[C@@H](CN(C)C(=O)Nc1ccc3c(c1)OCO3)O2`?
PvdQ acylase: -7.9; DENV2 CPE: 45.9*; miR-122 sensor: -10.2; C2C12 statin: -0.2; PGC1a acetyl inh: -9.1

How did Cc1ccc(C)c(CSc2nnc(-c3cccnc3)o2)c1 do in these assays?
PvdQ acylase: 3.4; miR-122 sensor: 355.7*; C2C12 statin: 2.8

How did CC(=O)N(C)c1ccc(OCC(O)COc2ccc(N(C)C(C)=O)cc2)cc1 do in these assays?
PvdQ acylase: 2.3; miR-122 sensor: 1.5; C2C12 statin: 125.3*; PGC1a acetyl inh: -14.0

What do the screens show for `C[C@H](CO)N1C[C@H](C)[C@@H](CN(C)C(=O)Nc2ccc(F)cc2)Oc2ccc(N(C)C)cc2CC1=O`?
DENV2 CPE: -10.7; miR-122 sensor: 10.2[16.7 µM]; C2C12 statin: 2.6; PGC1a acetyl inh: -8.4

Results for C[C@@H]1CN([C@H](C)CO)C(=O)c2cc(N(C)C)ccc2O[C@H]1CN(C)C(=O)Nc1ccc(F)cc1 ?
DENV2 CPE: 11.7; miR-122 sensor: 0.2[16.7 µM]; C2C12 statin: 32.3; PGC1a acetyl inh: -0.7

How did COc1ccc(/C=N\NC(=O)c2ccc(-c3ccccc3)cc2)cc1COC(C)=O do in these assays?
PvdQ acylase: -9.7; DENV2 CPE: 55.6*; miR-122 sensor: -2.1; PGC1a acetyl inh: -1.0

How did Cc1ccc(C(=O)N(CN2CCCC2=O)c2ccccc2)cc1C do in these assays?
PvdQ acylase: 8.5; miR-122 sensor: -2.3

How did O=C(Nc1ccccc1F)N[C@@H]1CC[C@H](CCNC(=O)C2CCCC2)O[C@@H]1CO do in these assays?
DENV2 CPE: -5.8; miR-122 sensor: -15.9[16.7 µM]; C2C12 statin: 5.8; PGC1a acetyl inh: -8.6

Results for O=C(COC(=O)c1c(F)cccc1F)Nc1ccc2[nH]c(=O)[nH]c2c1 ?
PvdQ acylase: -4.5; DENV2 CPE: -4.7

What do the screens show for `C[C@@H]1CN([C@H](C)CO)S(=O)(=O)c2ccc(C3=CCCC3)cc2O[C@H]1CN(C)C(=O)C1CCC1`?
DENV2 CPE: 16.5; miR-122 sensor: 5.7[16.7 µM]; C2C12 statin: -45.0; PGC1a acetyl inh: 12.4

Results for COCC(=O)Nc1ccc2c(c1)OC[C@H](C)N(Cc1ccccc1)C[C@@H](C)[C@H](OC)CN(C)C2=O ?
DENV2 CPE: -0.4; miR-122 sensor: 0.4[16.7 µM]; C2C12 statin: -1.5; PGC1a acetyl inh: -5.5

How did CC(=O)Nc1cccc(Oc2nc(NCC3CC3)nc3ccsc23)c1 do in these assays?
DENV2 CPE: -11.4; miR-122 sensor: 6.1; C2C12 statin: 1.0; PGC1a acetyl inh: 13.1

What do the screens show for `O=S(=O)(NC1CCN(Cc2ccc(OCCO)cc2)CC1)c1cc(Cl)ccc1Cl`?
DENV2 CPE: 15.8; PGC1a acetyl inh: -14.5

Results for C=CCn1c(=N)c(C#N)cc2c(=O)n3ccccc3nc21 ?
PvdQ acylase: -17.0; miR-122 sensor: -1.2; C2C12 statin: 93.5*; PGC1a acetyl inh: -0.1

How did C[C@H](CO)N1C[C@H](C)[C@@H](CN(C)S(=O)(=O)c2cn(C)cn2)Oc2c(NS(=O)(=O)c3ccc(Cl)cc3)cccc2C1=O do in these assays?
miR-122 sensor: -1.1[16.7 µM]; PGC1a acetyl inh: 0.3

What do the screens show for `COc1cc(CN2CC3(CCN(C(=O)Nc4c(C)noc4C)CC3)c3c([nH]c4cc(OC)ccc34)[C@H]2CO)cc(OC)c1`?
DENV2 CPE: -1.6

Results for CCOc1ccc(N2C(=O)Cc3ccccc3C2=O)cc1 ?
PvdQ acylase: 1.2; DENV2 CPE: -1.0; miR-122 sensor: -1.1; C2C12 statin: 13.9; PGC1a acetyl inh: 43.2*

How did CN(C)c1ccc2c(c1)[C@H]1C[C@H](CC(=O)NCCN3CCCCC3)O[C@H](CO)[C@H]1O2 do in these assays?
DENV2 CPE: 19.2; miR-122 sensor: -2.2[16.7 µM]; C2C12 statin: -3.0; PGC1a acetyl inh: 11.5

Results for O=C(c1cccc(Oc2ccc([N+](=O)[O-])cc2)c1)N1CCOCC1 ?
PvdQ acylase: -2.2; DENV2 CPE: 96.8*; miR-122 sensor: 2.3; C2C12 statin: 6.2; PGC1a acetyl inh: 7.4

How did Cn1c(=O)c2cc(S(=O)(=O)NCCC(=O)NCCC3=CCCCC3)ccc2n(C)c1=O do in these assays?
PvdQ acylase: -7.5; DENV2 CPE: -0.2; miR-122 sensor: 103.5*; PGC1a acetyl inh: 2.4

Results for CC(C)NC(=O)Nc1ccc2c(c1)C(=O)N([C@@H](C)CO)C[C@@H](C)[C@@H](CN(C)Cc1ccc(C(F)(F)F)cc1)OCCCC[C@@H](C)O2 ?
DENV2 CPE: 55.7*; miR-122 sensor: -6.5[16.7 µM]; PGC1a acetyl inh: -1.4

Source: PubChem BioAssay (Broad Institute)
